Luc counter: Counterscreen for Luciferase (Kinase-Glo TM) Inhibition. AID 1379, 2008. Luciferin 4-monooxygenase (Photuris pensylvanica), Q27757. Potency, µM (series often up to 38.3 µM), inactives show top-dose activity change, negative = inhibition, most hits filed as inhibitors. Kinase-Glo luciferase, ATP luminescence, 8 min. 200,000 compounds, 0.28% hits; also: % is scaled to controls: 0 for no effect and ±100 for the full control effect; nearly all actives have a fitted effect of over 60% in size
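Inhibition of Kinase-Glo luciferase light generation was assessed at 10 uM ATP in pH 7.2 imidazole buffer, with luminescence measured after eight minutes at ambient temperature.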
Rab9 promoter act: qHTS Assay for Rab9 Promoter Activators; Huh7 Rab9 promoter-luciferase reporter, luminescence, 24 h; Potency, µM (doses to about 9.22 µM), for inactives: top-dose activation, negative = inhibition, usual class: activators; 320,000 compounds, 2.8% hits; AID 485297, 2010; also: % of control where 0% means no effect; nearly all actives have a fitted effect of over 60% in size
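Huh7 reporter line, Rab9 promoter upstream of luciferase. Compound exposure 24 h at 37 °C in reduced-serum medium with 10% FBS. Read-out: luminescence.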
FLuc modulator: qHTS profiling assay for firefly luciferase inhibitor/activator using purifed enzyme and Km concentrations of substrates (counterscreen for miR-21 project); purified FLuc, Km substrates, luminescence inhibition; Potency, µM (titrated, usually from 57.5 µM), for inactives: at the top dose activity change, negative = inhibition, usual class: inhibitors; Luciferin 4-monooxygenase (Photinus pyralis), P08659; AID 588342, 2011; 360,000 compounds, 6.9% hits;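 also: plate controls were vehicle for no effect and reference inhibitor for full effect; nearly all actives have a fitted effect of over 55% in size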
Target sequence (P08659 whole entry, looked up): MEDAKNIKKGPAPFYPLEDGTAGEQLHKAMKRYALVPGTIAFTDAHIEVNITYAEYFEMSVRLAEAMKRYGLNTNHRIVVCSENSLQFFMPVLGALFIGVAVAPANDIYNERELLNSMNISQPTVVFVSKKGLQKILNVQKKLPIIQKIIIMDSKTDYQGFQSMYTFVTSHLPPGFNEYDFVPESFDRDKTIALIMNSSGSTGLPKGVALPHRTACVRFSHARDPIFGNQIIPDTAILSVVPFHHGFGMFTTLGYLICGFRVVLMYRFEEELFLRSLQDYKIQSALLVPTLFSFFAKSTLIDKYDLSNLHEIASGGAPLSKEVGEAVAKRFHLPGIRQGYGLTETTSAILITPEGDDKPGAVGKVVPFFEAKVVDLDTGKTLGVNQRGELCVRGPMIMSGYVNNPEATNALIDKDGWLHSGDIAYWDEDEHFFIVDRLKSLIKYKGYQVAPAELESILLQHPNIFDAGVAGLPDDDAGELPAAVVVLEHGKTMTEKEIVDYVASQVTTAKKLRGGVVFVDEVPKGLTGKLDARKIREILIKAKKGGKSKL
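Biochemical qHTS of compounds, final roughly 60 µM downward over six points, against 10 nM purified firefly luciferase using Km concentrations of substrates (10 uM D-luciferin, 10 uM ATP) in Tris acetate pH 7.5 buffer; luminescence output.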
NPC1 prom act: qHTS Assay for NPC1 Promoter Activators | Huh7 NPC1 promoter luciferase reporter, 24 h | 320,000 compounds, 2.4% hits | Potency, µM (titrated, usually from 9.22 µM), inactives show at the highest dose activation, most hits filed as activators; also: % of control where 0% means no effect; nearly all actives have a fitted effect of over 60% in size
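Luminescence from an NPC1 promoter-driven luciferase reporter in stably transfected Huh7 cells was measured after 24 h compound treatment at 37 °C, followed by 10 min ambient incubation with luciferase detection reagent.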
SMN2 splice up: qHTS Assay for Enhancers of SMN2 Splice Variant Expression | HEK293 SMN2-luciferase splicing reporter, luminescence, 30-36 h | Potency, µM (top dose mostly 46.1 µM), for the others: top-dose activity change, positive = activation, usual class: activators | 210,000 compounds, 2.8% hits | AID 1458, 2008; also: % of control where 0% means no effect; nearly all actives have a fitted effect of over 55% in size
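HEK293 cells carry an SMN2 minigene-luciferase reporter in which exon 7 inclusion puts luciferase in frame. Cells were seeded at 2000 cells/well, attached for 10-12 hours, then exposed to compounds for 30-36 hours at 37C before ONE-Glo luminescence.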
ELG1 genotox: qHTS screen for small molecules that induce genotoxicity in human embryonic kidney (HEK293T) cells expressing luciferase-tagged ELG1; AID 504466, 2011; 330,000 compounds, 1.3% hits; Potency, µM (doses to about 46 µM), for inactives: top-dose activity change, positive = activation, actives largely listed as activators; HEK293T ELG1-luciferase reporter, luminescence, 16 h; also: % of control where 0% means no effect; nearly all actives have a fitted effect of over 60% in size
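Luminescence read-out: rising ELG1-luciferase signal, reflecting elevated ELG1 protein under genetic stress, flags genotoxic compounds. Cells were treated for 16 hr at 37 °C before ONE-Glo detection.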
* = called active by the depositor. Compounds with a hit are over-represented: about 7.3% of the library has one in this group of screens. Calls follow the shape of the dose curve; as a rule, active = well fitted curve in the direction sought with a large enough effect; inconclusive = small, poorly fitted or top-dose-only effect, or another doubt; inactive = no such curve, though single readings can be large; an effect the other way counts as inactive or inconclusive. Potency is read from the fitted curve at half-maximal effect.

What do the screens show for `CN(C)c1cccc(C(=O)NNC(=O)CN2C(=O)C3CC=CCC3C2=O)c1` (configuration not stated)?
ELG1 genotox: 10µM*

Results for S=c1[nH]nc(-c2ccc3c(c2)OCO3)n1-c1ccccc1 ?
Luc counter: 0%; Rab9 promoter act: -6%; FLuc modulator: -1%; NPC1 prom act: -2%; SMN2 splice up: -6%; ELG1 genotox: -1%

How did N[C@@H](C(=O)O)[C@@H](CC(=O)O)c1ccc(Cl)cc1 do in these assays?
SMN2 splice up: -4%

How did N#C/C(=C\c1ccc(N2CCOCC2)o1)c1ccccc1 do in these assays?
Luc counter: 0%; Rab9 promoter act: inconclusive; FLuc modulator: 2.1µM*; NPC1 prom act: inconclusive; SMN2 splice up: 13µM*; ELG1 genotox: inconclusive

How did COc1ccc2c(c1)CCc1c(C(=O)Nc3ccc(F)c(Cl)c3)noc1-2 do in these assays?
FLuc modulator: 6%; SMN2 splice up: 10%

Results for Cc1cc(C(=O)N2CCC(CO)(Cc3cccc(C(F)(F)F)c3)CC2)n[nH]1 ?
Rab9 promoter act: -1%; FLuc modulator: -1%; NPC1 prom act: 0%; ELG1 genotox: -3%

What do the screens show for `C/C(=N\Nc1nccnc1Cl)c1ccc(F)cc1`?
Luc counter: inconclusive; Rab9 promoter act: inconclusive; FLuc modulator: 24µM*; NPC1 prom act: inconclusive; ELG1 genotox: inconclusive

Results for Cc1ccc(C(=O)Nc2nnc(SCc3cc(=O)c4c(C)ccc(C)c4[nH]3)s2)cc1 ?
FLuc modulator: -4%

How did C/C(=N/N=C(\C)c1ccccc1O)c1ccccc1O do in these assays?
Rab9 promoter act: 15%; FLuc modulator: inconclusive; NPC1 prom act: inconclusive; ELG1 genotox: inconclusive

What do the screens show for `O=C(COc1ccccc1Cl)Nc1ccc(-c2nc3ccccc3s2)cc1`?
FLuc modulator: -2%; SMN2 splice up: 0.79µM*

What do the screens show for `Cc1ccc(NC(=O)CSc2cn(CC(=O)N3CCOCC3)c3ccccc23)cc1Cl`?
FLuc modulator: -16%

What do the screens show for `Cc1cc(C)n(CC(=O)Nc2cc(F)ccc2F)c(=O)c1C#N`?
FLuc modulator: -6%

Results for O=C(Nc1ccc(Br)cc1)c1cc2ccccn2n1 ?
Rab9 promoter act: 0.32µM*; FLuc modulator: 0.95µM*; NPC1 prom act: 0.56µM*; ELG1 genotox: inconclusive

How did COc1cc(C2c3c(oc4ccccc4c3=O)C(=O)N2c2nncs2)cc(OC)c1OC (configuration not stated) do in these assays?
FLuc modulator: 1%; SMN2 splice up: -5%

What do the screens show for `Cn1nc(/C=C/c2ccccc2)ccc1=O`?
Luc counter: inconclusive; Rab9 promoter act: 3.2µM*; FLuc modulator: inconclusive; NPC1 prom act: 16%; SMN2 splice up: 13µM*; ELG1 genotox: inconclusive

Results for COc1cc(-c2noc(-c3ccc(NC4CCCC4)c([N+](=O)[O-])c3)n2)cc(OC)c1OC ?
FLuc modulator: -6%

How did CCOC(=O)c1ccc(NC(=O)N2CCCCC2)cc1 do in these assays?
Luc counter: -1%; Rab9 promoter act: 3.2µM*; FLuc modulator: 13µM*; NPC1 prom act: 2.5µM*; SMN2 splice up: inconclusive; ELG1 genotox: 10µM*

How did Oc1ccc(/C=N/N=C/c2ccc(O)cc2)cc1 do in these assays?
Luc counter: -1%; Rab9 promoter act: -15%; FLuc modulator: 7.6µM*; NPC1 prom act: -2%; SMN2 splice up: -4%; ELG1 genotox: 4%

Results for CCCC(=O)Nc1ccc(NC(=O)c2cc3ccccc3o2)c(OC)c1 ?
Rab9 promoter act: 2.5µM*; FLuc modulator: inconclusive; NPC1 prom act: 4µM*; ELG1 genotox: 18%

What do the screens show for `CCOc1ccc(C(=O)Nc2nnc(NC(=S)Nc3ccccc3)s2)cc1`?
Luc counter: 0%; Rab9 promoter act: 4%; FLuc modulator: inconclusive; NPC1 prom act: 15%; SMN2 splice up: 14%; ELG1 genotox: 6%

Results for O=C1/C(=C/c2ccco2)Cc2ccccc21 ?
Luc counter: -4%; Rab9 promoter act: 0%; FLuc modulator: 13µM*; NPC1 prom act: -2%; SMN2 splice up: -1%; ELG1 genotox: inconclusive

How did Cc1ccc(-n2ncc3c(N4CCN(c5ccc(F)cc5)CC4)ncnc32)cc1 do in these assays?
FLuc modulator: 0%

Results for Cn1c(-c2ccc3nc(N)sc3c2)nc2cc(N)ccc21 ?
Luc counter: 15%; Rab9 promoter act: 23%; FLuc modulator: 21µM*; NPC1 prom act: inconclusive; SMN2 splice up: 7%; ELG1 genotox: inconclusive

Results for O=C1c2ccccc2C(=O)c2cc(NC(=O)C3CC3)ccc21 ?
Luc counter: -5%; Rab9 promoter act: 2.2µM*; FLuc modulator: inconclusive; NPC1 prom act: 2.5µM*; SMN2 splice up: 11µM*; ELG1 genotox: inconclusive

What do the screens show for `COc1ccc(/C=N/NC(=O)c2ccncc2)c(OC)c1`?
Rab9 promoter act: 3%; FLuc modulator: inconclusive; NPC1 prom act: -1%; ELG1 genotox: -2%

What do the screens show for `CCc1ccc(NC(=O)CSc2nccn2C2CCCC2)cc1`?
FLuc modulator: -3%

How did N#Cc1c(NC(=O)/C=C/c2ccco2)sc2c1CCCC2 do in these assays?
Luc counter: 2%; Rab9 promoter act: inconclusive; FLuc modulator: 4.8µM*; NPC1 prom act: inconclusive; SMN2 splice up: 3.5µM*; ELG1 genotox: 2.9µM*

What do the screens show for `Cc1cc(=O)[nH]c(SCc2ccccc2)n1`?
Rab9 promoter act: 1%; FLuc modulator: -10%; NPC1 prom act: 4%; ELG1 genotox: 4%

Results for Cc1ccc(O)c(C2=Nc3ccccc3N=C(c3cccs3)C2)c1 ?
Luc counter: -1%; Rab9 promoter act: -4%; FLuc modulator: -6%; NPC1 prom act: -2%; SMN2 splice up: -22%; ELG1 genotox: -4%
